# “And” between values parts separate entries of the source, which are not always exact repeats. Identical values can stand only once. The source made the active and inactive calls. Unless noted, no rule for the calls is given here.
# What was measured:
# [1] = compounds altering circadian rhythm period length – cell-based, LOPAC library, luminescence reporter (AID 2774); details: circadian reporter cells, at 7 µM, actives lie on both sides;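 also: values are relative to mean of DMSO wells on each plate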
# [2] = compounds altering viability of human ES cells (AID 493140); details: human embryonic stem cell survival screen; stronger effect = higher value;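 also: cells exposed to compounds for four days before counting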
# [3] = system: Hepatitis C virus NS3 helicase; test: blockers of NS3h binding to ssDNA – biochemical, fluorescence polarization, LOPAC1280 library, primary screen (AID 687035; in the data active = inhibition above about 37%); details: Purified HCV NS3 helicase, Cy5-dT15 ssDNA binding fluorescence polarization; stronger effect = higher value; concentration not given here
# [4] = compounds altering Cy5-DNA-NS3h complex signal – biochemical, LOPAC1280, artefact control for HCV NS3 helicase inhibitor project (AID 687037); details: Cy5-DNA-NS3h complex fluorescence interference counterscreen
# [5] = viability loss with induced miR-34 in A549 – imaging, A549 dox-inducible miR-34, nuclei and caspase counts, primary screen (AID 1347080;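 active = compounds whose cell count with miR-34 switched on is under 0.7 times the count with it off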); details: A549 miR-34 inducible, Hoechst nuclei count, 48 h
# [6] = chitosan synthesis blockers in C. neoformans – flow cytometry, Cibacron Brilliant Red staining (AID 1347148); details: Cryptococcus neoformans chitosan, stronger effect = lower value; at 10 µM unless noted;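 also: compound exposure lasted three days at 37 degrees C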
# [7] = blockers of cellular phospholipid synthesis – cell-based, LOPAC library, screen 4, primary screen (AID 1347384); details: animal cells, phospholipid biosynthesis inhibition screen; at 10 µM
# [8] = galactose survival enhancers in mitochondrial complex I cybrids – cell-based, galactose medium, ATP luminescence, primary screen (AID 1645843;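 active = z-score of at least 1.8 in each of two replicates, scored against plate mean and spread of sample wells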;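 also: positive z means more ATP and so rescue of galactose-driven cybrid death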); details: complex I mutant cybrid cells, 72 h, stronger effect = higher value
# [9] = MELAS cybrid and Rieske KO viability enhancers – cell-based, MELAS cybrids, Rieske KO mouse fibroblasts, CellTiter-Glo, primary screen (AID 1508586;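 active = mean z-score across replicates of 1.96 or higher in either the MELAS or the Rieske mutant cell line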;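 also: z relative to plate mean and SD of compound and empty wells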); details: low glucose
# [10] = stronger effect = lower value, cell number ratio, induced over uninduced
# [11] = measured here: relative caspase fold change +Dox/-Dox
# [12] = measured here: total cells with miR-34 induction, stronger effect = lower value
# [13] = measured here: total cells without miR-34 induction
# [14] = MELAS cybrid survival, CellTiter-Glo 48 h, stronger effect = higher value
# [15] = Rieske KO mouse fibroblast survival, CellTiter-Glo 72 h
SMILES,period change [1],survival [2],inhibition [3],fluorescence ratio (interference) [4],"fold change [5, 10]","fold change [5, 11]","cell count [5, 12]","cell count [5, 13]",fold fluorescence [6],outcome [7],z-score [8],"z-score [9, 14]","z-score [9, 15]"
CC(C)(C)c1cc(/C=C(\C#N)C(N)=S)cc(C(C)(C)C)c1O,0.535 h (inactive),106 (inactive),5% (inactive),1 (inactive),1.09 (inactive) and 1.17 (inactive),1.31 and 0.937,4070 and 1820,3720 and 1560,11.2 [at 158 µM] (inactive),active,-1.35 (inactive),,
CCC(C)(C)C(=O)C(=O)N1CCCC[C@H]1C(=O)O[C@H](CCc1ccc(OC)c(OC)c1)c1cccc(N)c1,,,,,0.702 (inactive),0.49,4270,6080,,,,,
O=c1oc(Cl)c(Cl)c2ccccc12,-0.015 h (inactive),,-3% (inactive),1 (inactive),1.11 (inactive) and 1.06 (inactive),1.14 and 0.927,6300 and 1380,5680 and 1300,6.4 [at 232.5 µM] (inactive),inactive,-1.02 (inactive),,
CCCCC/C=C\C/C=C\C/C=C\C/C=C\CCCCCC(=O)O,,79.5 (inactive),,,1.01 (inactive) and 0.958 (inactive),1.23 and 0.967,6030 and 5700,5980 and 5950,4.08 (inactive),,,,
O=c1[nH]c2cc(C(F)(F)F)ccc2n1-c1cc(C(F)(F)F)ccc1O,-0.3 h (inactive),,-6% (inactive),0.9 (inactive),0.996 (inactive) and 0.985 (inactive),0.925 and 0.952,9130 and 5130,9180 and 5210,3.32 [at 138 µM] (inactive),inactive,0.585 (inactive),,
CC(=O)OCOC(=O)CN(CC(=O)OCOC(C)=O)c1ccccc1OCCOc1ccccc1N(CC(=O)OCOC(C)=O)CC(=O)OCOC(C)=O,,,,,1.04 (inactive) and 0.871 (inactive),1.07 and 0.533,2560 and 5870,2460 and 6740,5.04 [at 65.4 µM] (inactive),,,-0.31 (inactive),0.894
CCCCCC[C@@H]([C@@H](C)O)n1cnc2c(N)ncnc21,0.15 h (inactive),,-4% (inactive),1 (inactive),0.934 (inactive) and 0.834 (inactive),0.993 and 0.703,8420 and 3190,9020 and 3820,5.1 [at 180.3 µM] (inactive),inactive,-0.69 (inactive),,
O=C1NC(O)=NC1(c1ccccc1)c1ccccc1,-0.095 h (inactive),,-2% (inactive),1.1 (inactive),0.966 (inactive) and 0.93 (inactive),1.46 and 0.866,9800 and 7860,10100 and 8450,4.71 [at 198.2 µM] (inactive),,0.26 (inactive),-0.314 (inactive),-0.0769

# — PubChem BioAssay
